# Experimental data as given in PubChem BioAssay AID624351 (Southern Research Specialized Biocontainment Screening …, 2012).
# Where “and” joins values, the source holds several entries; their conditions need not be identical. Identical values can stand only once. The whole screen tested about 2,400 compounds, of which about 1,400 (58%) were called active.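 The calls were made as follows: active = inhibition of 30% or more at any tested dose; inconclusive = primary hits over the limit that were never retested; inactive = the rest.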 The set was probably picked from earlier hits. The list shows a part of the results.
# Assay: coupled detection enzyme interference, dose response, artefact control for MgcRacGAP inhibitor project, biochemical, coupled enzyme counter-screen (AID 624351);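 also: signal is the ADP detection kit reading of free GDP without any GAP enzyme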;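 as to inhibition: 0% = median positive control wells and 100% = median negative control wells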
# Details: ADP Hunter coupled enzyme counter-screen, fluorescence, no MgcRacGAP; series mostly up to 80 µM; inhibition: at the top concentration
SMILES,IC50,inhibition
NC(N)=N/N=C/c1ccc(N(c2ccccc2)c2ccccc2)cc1,–,9.2% (inactive)
Cc1cc(N(C)C)ccc1N=Nc1ccc(N)cc1,33.7 µM (active),–
COc1ccccc1-n1c(O)c(/C=C2\C=Nc3ccccc32)c(=O)[nH]c1=O,–,-3.18% (inactive)
O=C1NC(=S)N(C2CC2)C(=O)/C1=C/c1ccc2c(c1)CCN2CCCCl,–,-10.9% (inactive)
Cc1cc(-c2ccc(N)c(C)c2)ccc1N,14.2 µM (active),–
Cc1nn(CCC#N)c2c1P(=S)(N1CCCC1)OC(c1ccc(F)cc1)=N2 (stereo not given),–,2.38% (inactive)
O=C1NC(=O)C(=Cc2cccs2)C(=O)N1,–,1.78% (inactive)
Cc1ccc2c(C)c3ccc4ccccc4c3c[n+]2c1,–,17.8% (inactive)
COc1cc(/C=C2/C(=O)NC(=O)N(c3ccccc3)C2=O)ccc1O,–,20.2% (inactive)
O=C(O)CCn1cc(C=C2C(=O)NC(=O)NC2=O)c(-c2ccc(Br)cc2)n1,–,2% (inactive)
CN(C)c1ccc(/C=C/c2cc[n+](C)c3ccccc23)cc1,47.2 µM (active) and 59.7 µM (active),–
CN(C)C1C(=O)C(C(N)=O)=C(O)C2(O)C(=O)C3=C(O)c4c(O)cccc4C(C)(O)C3C(O)C12 (stereo not given),–,-11.3% (inactive)
CN1CCN(c2ccc(N)c(N3CCN(C)CC3)c2)CC1,56 µM (active),–
COc1ccc(CN2CCN(Cc3ccccc3OC)CC2)cc1,–,26.5% (inactive)
COP(=S)(OC)SCn1nnc2ccccc2c1=O,–,3.35% (inactive)
O=C1NC(=O)C(=Cc2coc3ccc(O)cc3c2=O)C(=O)N1,–,6.5% (inactive)
Nc1ccc2c3c(cccc13)-c1ccccc1-2,55.5 µM (active),–
c1ccc2c(c1)Nc1ccccc1S2,17.2 µM (active),–
COc1cc(CNCCc2ccc3c(c2)OCO3)cc(OC)c1OC,–,18% (inactive)
Cc1ccc(CN2CCN(Cc3ccccc3F)CC2)cc1,–,25.6% (inactive)
Cc1ccc(OCC(=O)N2CCN(Cc3ccc([N+](=O)[O-])cc3)CC2)cc1,–,11.2% (inactive)
CC1=NNC(=O)C1Br (stereo not given),–,5.41% (inactive)

SMILES,IC50,inhibition
O=C1NC(=O)C(=Cc2cc(Cl)ccc2OCc2ccc(C(=O)O)cc2)C(=O)N1,–,3.85% (inactive)
O=C(COc1ccccc1)N1CCN(C2CCCC2)CC1,–,18.8% (inactive)
Brc1cccc(CNCCc2ccc3c(c2)OCO3)c1,–,15.8% (inactive)
COc1ccc(CCNCc2cccc(C(F)(F)F)c2)cc1OC,–,7.61% (inactive)
O=C(O)c1ccccc1-c1ccc(C=C2C(=O)N(c3ccccc3)C(=S)N(c3ccccc3)C2=O)o1,–,-13.5% (inactive)
COc1ccc(CNCCc2ccc(Cl)cc2)c(OC)c1OC,–,15.8% (inactive)
Nc1ccc(Sc2ccc(N)cc2)cc1,10.4 µM (active),–
CSc1nc(N)c(N=Nc2ccc([As](=O)(O)O)cc2)c(=O)[nH]1,–,5.1% (inactive)
O=c1c2ccccc2nc(/C=C/c2ccc(O)cc2)n1-c1ccccc1O,60.4 µM (active),–
COc1ccc(OC)c(N2C(=O)NC(=O)/C(=C/c3ccc([N+](=O)[O-])s3)C2=O)c1,–,4.62% (inactive)
O=C1CN(O)C(c2ccccc2)=c2cc(Br)ccc2=N1,–,-8.57% (inactive)
CSc1ccc(CN2CCN(Cc3ccccc3Cl)CC2)cc1,–,23.1% (inactive)
CCN(CCCl)c1cc(CN(C)C)cc(NC(=O)c2ccc(C(=O)Nc3cc(CN(C)C)cc(N(CC)CCCl)c3)cc2)c1,–,2.58% (inactive)
O=C(Cc1ccccc1)N1CCN(Cc2ccc(F)cc2)CC1,–,18.8% (inactive)
Fc1ccc(CNCCc2ccccc2)cc1,–,17.9% (inactive)
COc1ccccc1N1CCN(Cc2cccc(Br)c2)CC1,–,15.7% (inactive)
COc1ccc(-n2c(/C=C/c3ccc(O)c(OC)c3)nc3ccccc3c2=O)cc1,43.2 µM (active),–
NCCc1cc(O)c(O)cc1O,–,-8.6% [at 5 µM] (inactive) and -17.1% [at 5 µM] (inactive)
CCc1ccc(N2C(=O)NC(=O)/C(=C\c3cc(C)n(-c4cc(C(=O)O)cc(C(=O)O)c4)c3C)C2=O)cc1,–,-1.7% (inactive)
CCN1CCN(c2ccc(N)c(C)c2)CC1,45.2 µM (active),–
CCN(CC)c1ccc(/C=C2/C(=O)NC(=O)N(Cc3ccco3)C2=O)cc1,–,-0.29% (inactive)
O=C1NC(=S)N(c2ccccc2)C(=O)/C1=C/c1ccco1,–,0.33% (inactive)

SMILES,IC50,inhibition
O=C(CNC1CCCC1)Nc1ccc(N2CCCCCC2)cc1,–,23.6% (inactive)
O=C1NC(=O)N(CCC2=CCCCC2)C(=O)/C1=C/c1ccc(O)cc1,–,-1.03% (inactive)
O=P(Oc1ccc(-c2ccccc2)cc1)(N1CC1)N1CC1,–,12.6% (inactive)
Clc1ccc(OCC#CCN2CCCCCC2)cc1,–,12.5% (inactive)
O=C(O)CCn1cc(C=C2C(=O)NC(=S)NC2=O)c(-c2cccc(Br)c2)n1,–,2.64% (inactive)
CN(C)[C@@H]1C(=O)C(C(N)=O)=C(O)[C@@]2(O)C(=O)C3=C(O)c4c(O)cccc4[C@@](C)(O)[C@H]3[C@H](O)[C@@H]12,–,-9.39% [at 5 µM] (inactive)
O=C1NC(=O)C(=Cc2c(Cl)cccc2Cl)C(=O)N1,–,2.89% (inactive)
COc1cccc(CN2CCN(Cc3cccc(F)c3)CC2)c1,–,25.4% (inactive)
O=C1NC(=O)N(c2ccc3c(c2)OCO3)C(=O)/C1=C\c1ccc(-c2ccccc2C(=O)O)o1,–,2.82% (inactive)
O=C1NC(=O)C(=Cc2ccco2)C(=O)N1,–,1.13% (inactive)
Nc1ccc(N=Nc2ccc(N)cc2)cc1,20.5 µM (active),–
Cc1cc(-c2cc(C)c(N)c(C)c2)cc(C)c1N,11.2 µM (active),–
COc1ccc(/C=C2/C(=O)NC(=O)N(c3ccc(C)c(C)c3)C2=O)cc1CN1C(=O)c2ccccc2C1=O,–,3.7% (inactive)
COc1cc2c(ccc3c4cc(OC)c(OC)cc4c[n+](C)c23)cc1O,–,25.9% (inactive)
CN(C)c1ccc(/C=C2/C(=O)NC(=O)N(Cc3ccco3)C2=O)cc1,–,-2.93% (inactive)
O=C(O)CCn1cc(C=C2C(=O)NC(=S)NC2=O)c(-c2ccccc2)n1,–,-0.34% (inactive)
CC1CN1P(=O)(Oc1ccc2ccccc2c1)N1CC1C (stereo not given),–,26.3% (inactive)
COc1cc(N2CCOCC2)ccc1/C=C1\C(=O)NC(=O)N(Cc2ccc3c(c2)OCO3)C1=O,–,4.02% (inactive)
C1=Cc2ccccc2Nc2ccccc21,12.4 µM (active),–
CN1CCN(c2ccc(N)cc2)CC1,42.7 µM (active),–
COc1cc(C=C2C(=O)NC(=O)NC2=O)ccc1OCc1ccc([N+](=O)[O-])cc1,–,3.37% (inactive)
COc1cc(/C=C/c2nc3ccccc3c(=O)n2-c2ccccc2O)ccc1O,38.1 µM (active),–

SMILES,IC50,inhibition
Cc1cccc(OCC(=O)N2CCN(Cc3ccncc3)CC2)c1,–,26.2% (inactive)
COc1ccc(N2CC2c2ccncc2)cc1 (stereo not given),–,15.4% (inactive)
c1ccc(CN2CCN(Cc3ccc4ccccc4c3)CC2)cc1,–,21% (inactive)
Cc1cc(/C=C2\C(=O)NC(=O)N(c3ccc(Br)cc3)C2=O)c(C)n1-c1cc(C(=O)O)cc(C(=O)O)c1,–,-1.86% (inactive)
C=CCN1C(=O)/C(=C/c2ccc(Br)s2)C(=O)NC1=S,–,1.24% (inactive)
CC[N+](C)(CC)CCCCOc1ccc2c(c1)C(=O)c1cc(OCCCC[N+](C)(CC)CC)ccc1-2,–,-3.48% (inactive)
COc1ccc(CCNCc2ccccc2)cc1,–,14.1% (inactive)
O=C(O)c1ccc(-n2c(O)c(/C=C3\C=Nc4ccccc43)c(=O)[nH]c2=O)cc1,–,4.69% (inactive)
Cc1cc(/C=C2\C(=O)NC(=O)N(c3ccccc3F)C2=O)c(C)n1-c1cc(C(=O)O)cc(C(=O)O)c1,–,-1.62% (inactive)
COc1cc(-c2ccc(N)c(OC)c2)ccc1N,8.45 µM (active),–
COc1ccc(Br)cc1CNCCc1cccc(Cl)c1,–,18.7% (inactive)
Cc1cc(/C=C2\C(=O)NC(=O)N(c3cccc(F)c3)C2=O)c(C)n1-c1cc(C(=O)O)cc(C(=O)O)c1,–,-5.74% (inactive)
COc1cc(OC)c(OC)cc1/C=C1\C(=O)NC(=O)N(Cc2ccccc2)C1=O,–,6.49% (inactive)
Cc1ccccc1N1C(=O)NC(=O)/C(=C\c2cnn(-c3ccccc3)c2)C1=O,–,0.64% (inactive)
C=CCN1C(=O)NC(=O)/C(=C/C=C/c2ccccc2)C1=O,–,-1.77% (inactive)
Cc1cccc(N2C(=O)/C(=C/c3ccc(CN(CCC#N)S(C)(=O)=O)o3)C(=O)NC2=S)c1,–,-15.4% (inactive)
COc1cc(N2CCOCC2)ccc1/C=C1\C(=O)NC(=O)N(Cc2cccs2)C1=O,–,4.76% (inactive)
CCN1CCN(CC(c2ccccc2)c2ccccc2)CC1,–,21.3% (inactive)
COc1ccccc1CNCCc1cccc(Cl)c1,–,17.4% (inactive)
O=C(O)Cn1cc(/C=C2\C(=O)NC(=O)N(c3ccc(Cl)cc3)C2=O)c2ccccc21,–,0.89% (inactive)
COc1ccccc1OCC#CCN1CCCC(C)C1 (stereo not given),–,14.2% (inactive)
CN1C2CCC1/C(=C/c1ccccn1)C(=O)/C2=C\c1ccccn1,–,1.44% (inactive)

SMILES,IC50,inhibition
O=C(NC1CCCCC1)Oc1cc2oc(=O)sc2cc1Cl,–,6.33% (inactive)
CCc1ccc(CNCCc2c[nH]c3ccccc23)cc1,–,14.5% (inactive)
COc1ccccc1OCC#CCN1CCCC1,–,13.8% (inactive)
O=C(COc1ccc2ccccc2c1)N1CCN(Cc2ccncc2)CC1,–,27% (inactive)
CC1CCCCN1Cc1cccnc1 (stereo not given),–,21.8% (inactive)
CN(C)c1ccc2c(c1)N=C(c1ccco1)OP2(=S)N1CCOCC1 (stereo not given),–,3.53% (inactive)
O=C1NC(=O)N(c2ccccc2)C(=O)/C1=C/c1coc2ccc(O)cc2c1=O,–,7.15% (inactive)
Nc1ccc(-c2ccc(N)cc2)cc1,8 µM (active),–
N/C(=N\N=C/c1ccc(-c2ccc(O)c(C(=O)O)c2)o1)N[N+](=O)[O-],–,9.45% (inactive)
COc1ccc(/C=C2\C(=O)NC(=S)N(C)C2=O)cc1C,–,6.6% (inactive)
CCc1c(C)nc(N)nc1N1N=C1SC(C(C)=O)C(C)=O,–,12.9% (inactive)
Cc1ccc(N2C(=O)NC(=O)/C(=C/c3ccoc3)C2=O)cc1,–,1.28% (inactive)
O=C(COc1ccccc1)N1CCN(CC2CC3C=CC2C3)CC1 (stereo not given),–,10.5% (inactive)
N/C(=N\[N+](=O)[O-])N/N=C/c1ccc(O)cc1,20.8 µM (active),–
CNC(=O)Oc1ccc(-c2cn3cc(C)ccc3n2)cc1,37.7 µM (active),–
CN(C)c1ccc(NC(=O)CN2C(=O)CN=C(c3ccccc3)c3ccccc32)cc1,73.3 µM (active),–
Cc1ccc(OCC(=O)N2CCN(CC3CC4C=CC3C4)CC2)cc1 (stereo not given),–,4.58% (inactive)
CN(C)c1ccc(/C=C/C=C/c2sc3ccccc3[n+]2C)cc1,70.2 µM (active),–
CC1=NCCc2c1[nH]c1cc(O)ccc21,10.2 µM (active),–
O=P1(c2ccccc2)Nc2ccccc2N1c1ccccc1 (stereo not given),29.5 µM (active),–
Cn1cccc1/C=C1\C(=O)NC(=O)N(Cc2ccco2)C1=O,–,4.1% (inactive)
O=[N+]([O-])c1ccc2c(c1)Cc1cc(O)ccc1-2,24.5 µM (active),–
